Records with an inconclusive call do not appear. Calls of active or inactive are those of the source. How the source made its calls, unless noted: active means hit-call score of the fitted dose curve at least 0.9, where 1 is the maximum; inactive means score below 0.9.
How the values were obtained:
[1] = BSK_BT_PBMCCytotoxicity: PBMC Cytotoxicity Assessment in the BioMAP Diversity Plus: BT Assay (AID 2284225); conditions: primary human B cells with PBMC;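 further: PBMC viability measured by Alamar Blue dye reduction fluorescence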
Procedure, shortened: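 PBMC (75,000/well) pretreated with compound 1 h, then activated with SEB and TSST-1 (20 ng/mL each final), incubated 90 h; Alamar Blue added 6 h, fluorescence read at 546/580 nm. Fitted relative to DMSO.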

[2] = read-out: Secreted IgG (sIgG), gene 3500; assay: BSK_BT_sIgG: BioMAP Diversity Plus: BT Assay for Secreted IgG (sIgG) Biomarker Activity (AID 2284226); conditions: primary human B cells with PBMC
Procedure, shortened: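 Read-out: ELISA for secreted IgG after 24 h of chemical exposure in a B cell plus PBMC co-culture. Values reflect upward-direction fitting against DMSO negative controls.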

[3] = BSK_BT_Bcell_Proliferation: Viability Assessment in the BioMAP Diversity Plus: BT Assay for B cell Proliferation (AID 2284227); conditions: primary human B cells with PBMC
Procedure, shortened: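 Using a human primary B cell–PBMC co-culture, the assay measures total protein by sulforhodamine B absorbance as a gauge of proliferation after 72 h. Analysis followed the positive fitting direction with DMSO as baseline.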

[4] = read-out: Interleukin 6 (IL6), IL6 (gene 3569); assay: BSK_BT_xIL6: BioMAP Diversity Plus: BT Assay for Interleukin 6 (IL6) Biomarker Activity (AID 2284228); conditions: primary human B cells with PBMC
Procedure, shortened: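 B cells and peripheral blood mononuclear cells (human primary co-culture) were dosed with chemical, and after 24 h IL-6 released into the medium was measured by Luminex xMAP. Responses were analysed as gain of signal over DMSO control.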

[5] = read-out: Interleukin 17A (IL17A), IL17A (gene 3605); assay: BSK_BT_xIL17A: BioMAP Diversity Plus: BT Assay for Interleukin 17A (IL17A) Biomarker Activity (AID 2284229); conditions: primary human B cells with PBMC
Procedure, shortened: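 Secreted IL-17A was the measured endpoint, read by Luminex xMAP multiplex in supernatants of a human B cell/PBMC co-culture harvested 24 h after chemical dosing. Signal increase relative to DMSO defined activity.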

[6] = read-out: Tumor necrosis factor (Homo sapiens) (UniProt P01375); assay: BSK_BT_xTNFa: BioMAP Diversity Plus: BT Assay for Tumor necrosis factor alpha (TNF-alpha) Biomarker Activity (AID 2284230); conditions: primary human B cells with PBMC
Procedure, shortened: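 Endpoint derived in the positive direction versus DMSO vehicle. Cells: B cells together with PBMC, exposed 24 h before TNF-alpha in the medium was read on the Luminex xMAP platform.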

[7] = read-out: Vascular cell adhesion molecule 1 (VCAM1), VCAM1 (gene 7412); assay: BSK_MyoF_VCAM1: BioMAP Diversity Plus: MyoF Assay for Vascular cell adhesion molecule 1 (VCAM1) Biomarker Activity (AID 2284231); conditions: primary human lung fibroblasts
Procedure, shortened: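 ELISA read-out of VCAM-1 on human lung fibroblasts 24 h after chemical treatment, with positive-direction curve fitting relative to DMSO controls. Parallel cultures were stained with sulforhodamine B for total protein to flag overt cytotoxicity.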

[8] = CCTE_Mundy_HCI_Cortical_Synap_Neur_Matur_CellBodySpotCount: CCTE's Synaptogenesis and Neurite Maturation Assay in rat cortical cells for Cell Body Spot Count, Mundy Lab (AID 2284223)
Procedure, shortened: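 Rat cortical neurons; AraC @ DIV 5; dose + media change DIV 7; fix DIV 12; anti-MAP2/anti-synaptophysin IF, Hoechst; HCI count of soma synaptophysin puncta/neuron; DMSO = negative control.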

[9] = CCTE_Mundy_HCI_hNP1_Pro_ResponderAvgInten: CCTE's Proliferation Assay in human neuroprogenitor cells, Mundy Lab (AID 2284224; active means hit-call score of the fitted dose curve at least 0.9, where 1 is the maximum;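 further: human neural progenitor cells hNP1 derived from WA09 embryonic stem cells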)
Procedure, shortened: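 Proliferation read as average intensity of BrdU-positive cells, imaged at 26.25 h post-dosing: chemical exposure started after 40–44 h culture, BrdU during final 4 h, paraformaldehyde fixation. Positive-direction fit relative to DMSO.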

[10] = TAMU_HCS_1.5hr_SingleDonor1434_Cytotoxicity: Cytotoxicity Assessment using High-content Screening (HCS) Fluorescent Imaging for the Texas A&M University (TAMU) 1.5-hr Human Induced Pluripotent Stem Cell (iPSC)-derived Cardiotoxicity Assay (AID 2284234; active means hit-call score of the fitted dose curve at least 0.9, where 1 is the maximum)
Procedure, shortened: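 Human iPSC-derived cardiomyocytes dosed at 0.2, 1, 10, 100 uM final (0.5% DMSO) for 90 min at 37 C. Hoechst 33342-stained nuclei counted by 10x high-content imaging; POD is EC10, a 10% drop in total cell count versus DMSO.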

Measured: AC50

Tumor necrosis factor (Homo sapiens), sequence (P01375 whole entry, looked up): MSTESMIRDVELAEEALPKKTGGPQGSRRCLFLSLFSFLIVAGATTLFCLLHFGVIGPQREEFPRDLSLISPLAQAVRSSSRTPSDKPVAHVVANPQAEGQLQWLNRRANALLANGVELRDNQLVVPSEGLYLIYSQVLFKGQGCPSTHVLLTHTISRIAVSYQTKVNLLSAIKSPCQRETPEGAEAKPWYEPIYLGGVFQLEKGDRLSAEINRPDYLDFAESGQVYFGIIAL

COC(=O)c1ccc(C)cc1
not listed: [8] | [9] | [10]
inactive: all other assays above

O=C1CCCCCCCCCCCCCCO1
active: [1] 36.8 µM | [2] 23.4 µM | [3] 34.9 µM | [4] 30.4 µM | [5] 25.2 µM | [6] 35.8 µM | [7] 20 µM

CNC[C@H](O)c1cccc(O)c1
not listed: [8] | [9] | [10]
inactive: all other assays above

N#Cc1ccc(CC(=NNC(=O)Nc2ccc(OC(F)(F)F)cc2)c2cccc(C(F)(F)F)c2)cc1
active: [2] 9.95 µM
not listed: [10]
inactive: all other assays above

CCCCCCCCC=O
not listed: [8] | [9] | [10]
inactive: all other assays above

Nc1cc([N+](=O)[O-])ccc1Cl
not listed: [8] | [9] | [10]
inactive: all other assays above

CC(C)(COC(=O)c1ccccc1)COC(=O)c1ccccc1
active: [2] 29.9 µM
not listed: [8] | [9] | [10]
inactive: all other assays above

CN(CCOc1ccc(CC2SC(=O)NC2=O)cc1)c1ccccn1 (stereo unspecified)
active: [7] 3.97 µM
not listed: [8] | [9] | [10]
inactive: all other assays above

CC(C)Oc1ccccc1O
not listed: [8] | [9] | [10]
inactive: all other assays above

CCCCCCCCCCCCCCCCCC(=O)OCC(CC)CCCC (stereo unspecified)
not listed: [8] | [9] | [10]
inactive: all other assays above

c1ccc2sc(SN(C3CCCCC3)C3CCCCC3)nc2c1
not listed: [8] | [9] | [10]
inactive: all other assays above

c1ccc2c(c1)c1cccc3ccc4cccc2c4c31
active: [2] 20 µM | [4] 2.63 µM
not listed: [8] | [9]
inactive: all other assays above

CCn1c2ccccc2c2cc(N)ccc21
active: [2] 15.4 µM | [3] 13.1 µM | [4] 11.6 µM
inactive: [1] | [5] | [6] | [7]

O=C(O)c1cn(C2CC2)c2cc(N3CCNCC3)c(F)cc2c1=O
not listed: [8] | [9] | [10]
inactive: all other assays above

CC(=O)/C=C/C1=C(C)CCCC1(C)C
not listed: [8] | [9] | [10]
inactive: all other assays above

CC(=O)O[C@]1(C(C)=O)CC[C@H]2[C@@H]3C[C@H](C)C4=CC(=O)CC[C@]4(C)[C@H]3CC[C@@]21C
active: [2] 14.4 µM
not listed: [8] | [9] | [10]
inactive: all other assays above

O=[N+]([O-])c1cc(C(F)(F)F)ccc1Cl
not listed: [8] | [9] | [10]
inactive: all other assays above

C=C[Si](OCC)(OCC)OCC
not listed: [8] | [9] | [10]
inactive: all other assays above

C#C[C@]1(O)CC[C@H]2[C@@H]3CCC4=Cc5oncc5C[C@]4(C)[C@H]3CC[C@@]21C
inactive: [1] | [4]
active: [2] 14.3 µM | [3] 33.1 µM | [5] 24.4 µM | [6] 33.7 µM | [7] 20 µM

Reference: PubChem BioAssay (EPA / NIEHS)
